These results are taken from PubChem BioAssay.

For assay [1], the system named is Wnt5a (protein binding on small-molecule microarray). The assay can be described thus: small molecules binding Wnt5a protein – biophysical, small-molecule microarray, 635/667 nm fluorescence, primary screen (AID 1142).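 Further: fluorescence read at 667 nm with signal to noise per printed feature.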 The note with it: 635 nm fluorescence, higher = more signal.
Assay [2] in a line: ATP-based viability of Huh7 replicon cells – cell-based, CellTiter-Glo luminescence, basal, 48 h, cytotoxicity control for HCV replication inhibitor project, primary screen (AID 1143).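 Further: Huh7 hepatoma cells carrying a hepatitis C replication reporter with no stimulus; test concentration not given here.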 Particulars: higher = more signal, called active from +8 up or from −8 down. (In antiviral work, replicon cells carry a viral genome segment that copies itself.)
A short description of assay [3]: Pseudomonas biofilm growth suppression – PAO1 strain, BacTiter-Glo luminescence, LB-PBS, primary screen (AID 1144). Particulars: P. aeruginosa PAO1 biofilm, 12 h, higher = more signal.
Assay [4] in a line: basal CRE-LacZ reporter activity in PC12 – cell-based, unstimulated, primary screen (AID 1145). Particulars: no forskolin, luminescence, 4.5 h, higher = more signal, called active from +8 up or from −8 down.
The nature of assay [5]: forskolin-driven CRE-LacZ activity in PC12 – cell-based, CRE-LacZ reporter, forskolin-stimulated, primary screen (AID 1146).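 Further: PC12 cells with 6xCRE LacZ reporter stimulated by forskolin 10 µM; beta-galactosidase reporter signal reflecting CREB driven transcription.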 Particulars: luminescence, 4.5 h, higher = more signal, called active from +8 up or from −8 down.
Assay [6] deals with Streptavidin (Streptomyces avidinii) (UniProt P22629). Put plainly: compounds binding control protein streptavidin – biophysical, small-molecule microarray, 635/667 nm fluorescence, artefact control for SMM compound annotation, primary screen (AID 1147).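 Further: signal reflects streptavidin binding to arrayed compounds as a control protein.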 Particulars: higher = more signal.
Assay [7] in a line: probe aInhba binding on compound microarray – biochemical, small-molecule microarray, 635/667 nm fluorescence, primary screen (AID 1148).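 Further: score merges 667nm spot fluorescence with signal-to-noise for antibody binding to printed compounds.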 The note with it: higher = more signal.
Assay [8] deals with Torsin-1A (Homo sapiens) (UniProt O14656). Put plainly: TOR1A wild-type binding on microarray – cell lysate, small-molecule microarray, lysate, 635/667 nm, primary screen (AID 1149). Particulars: COS7 hTOR1A-WT lysate, 635 nm fluorescence, higher = more signal.
Assay [9] has the same target. Put plainly: torsin A mutant lysate binding on microarrays – cell lysate, small-molecule microarray, COS7 lysate, 635/667 nm fluorescence, primary screen (AID 1150).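 Further: score pools 667 nm emission and signal to noise measuring lysate protein binding.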 Particulars: COS7 hTOR1A mutant lysate, 635 nm fluorescence, higher = more signal.
Assay [10] relates to Sonic hedgehog protein (Shh). Put plainly: Sonic hedgehog microarray binding compounds – biochemical, small-molecule microarray, 635/667 nm fluorescence, primary screen (AID 1151).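 Further: Shh protein binding to compounds spotted on small-molecule microarray slides; score combines spot fluorescence intensity with signal-to-noise across triplicate slides.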 The note with it: 635 nm fluorescence, higher = more signal.
A short description of assay [11]: optical density shifts of acrAB sulA E. coli – strain DRC41, OD650, 48 h, E. coli filamentation inducer project, primary screen (AID 1152).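 Further: E. coli MC1000 strain DRC41 lacking acrAB efflux pump and sulA.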 Particulars: higher = more signal, called active from +8 up or from −8 down.
Assay [12] in a line: probe aLefty1 binding on compound microarray – biochemical, small-molecule microarray, 635/667 nm fluorescence, primary screen (AID 1153).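 Further: score merges spot fluorescence with signal-to-noise ratio from the scanned slide images.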 Particulars: higher = more signal.
Assay [13] can be described thus: plasmodial surface anion channel blockers, osmotic lysis – cell-based, P. falciparum Indochina, OD700, 1 h, primary screen (AID 1154). Particulars: P. falciparum Indochina infected RBC osmotic lysis, higher = more signal, called active from +8 up or from −8 down.
A short description of assay [14]: plasmodial surface anion channel blockers, osmotic lysis – cell-based, P. falciparum Indochina, OD700, 2 h, primary screen (AID 1155).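 Further: lysis reports solute entry through the parasite surface anion channel PSAC.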 The note with it: P. falciparum Indochina infected erythrocytes, higher = more signal, called active from +8 up or from −8 down.
Assay [15] in a line: changes in parasitized red cell lysis, either direction – P. falciparum Indochina, OD700, 3 h, PSAC antagonist project, primary screen (AID 1156). Particulars: P. falciparum-infected erythrocytes, osmotic lysis, higher = more signal, called active from +8 up or from −8 down.
A short description of assay [16]: plasmodial surface anion channel blockers, osmotic lysis – cell-based, P. falciparum Indochina, OD700, 18 h, primary screen (AID 1157). The note with it: P. falciparum Indochina infected erythrocytes, osmotic lysis OD700, 18 h; higher = more signal, called active from +8 up or from −8 down.
Assay [17] in a line: S6 kinase pathway phospho-S6 level changes – cell-based, A549, cytoblot, luminescence, serum-stimulated, primary screen (AID 1158).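 Further: serum-stimulated A549 lung adenocarcinoma cells; signal is phosphorylated S6 detected by cytoblot immunostaining with HRP secondary.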 Particulars: 5 h, higher = more signal.
Assay [18] deals with NADPH oxidase 2 (Homo sapiens) (UniProt P04839). The assay can be described thus: compounds shifting NOX2 Amplex Red fluorescence – cell-based, HEK293-NOX2, PMA-stimulated, NOX inhibitor project, primary screen (AID 1159). Further: test concentration not given here. The note with it: 45 min, higher = more signal, called active from +8 up or from −8 down.
The target in assay [19] is NADPH oxidase 4 (Homo sapiens) (UniProt Q9NPH5). Put plainly: compounds shifting NOX4 Amplex Red fluorescence – cell-based, HEK293-NOX4, tetracycline-induced, NOX inhibitor project, primary screen (AID 1160). Particulars: HEK293-NOX4, Amplex Red H2O2 fluorescence, 45 min; higher = more signal, called active from +8 up or from −8 down.
Assay [20] addresses NADPH oxidase 5 (Homo sapiens) (UniProt Q96PH1). Put plainly: compounds shifting NOX5 Amplex Red fluorescence – cell-based, HEK293-NOX5, NOX inhibitor project, primary screen (AID 1161). Particulars: HEK293-NOX5, ionomycin, 45 min, higher = more signal.

The source made the active and inactive calls. Unless noted, how the calls were made is not given here.

NADPH oxidase 4 (Homo sapiens), sequence (Q9NPH5 whole entry, looked up): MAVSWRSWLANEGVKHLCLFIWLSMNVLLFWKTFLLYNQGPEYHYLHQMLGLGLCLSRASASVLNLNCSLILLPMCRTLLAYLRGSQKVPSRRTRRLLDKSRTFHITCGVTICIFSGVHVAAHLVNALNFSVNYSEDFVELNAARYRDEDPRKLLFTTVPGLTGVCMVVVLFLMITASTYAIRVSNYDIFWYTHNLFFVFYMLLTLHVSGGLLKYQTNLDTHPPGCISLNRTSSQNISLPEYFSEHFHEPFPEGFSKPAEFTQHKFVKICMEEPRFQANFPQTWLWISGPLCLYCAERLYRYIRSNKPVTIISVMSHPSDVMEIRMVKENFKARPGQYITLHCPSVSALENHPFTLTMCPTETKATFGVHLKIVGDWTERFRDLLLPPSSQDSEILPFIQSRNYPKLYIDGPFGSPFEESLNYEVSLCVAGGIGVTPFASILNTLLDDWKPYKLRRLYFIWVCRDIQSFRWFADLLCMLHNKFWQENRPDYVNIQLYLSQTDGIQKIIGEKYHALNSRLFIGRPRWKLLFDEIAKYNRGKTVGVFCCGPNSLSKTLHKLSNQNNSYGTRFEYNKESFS
NADPH oxidase 5 (Homo sapiens), sequence (Q96PH1 whole entry, looked up): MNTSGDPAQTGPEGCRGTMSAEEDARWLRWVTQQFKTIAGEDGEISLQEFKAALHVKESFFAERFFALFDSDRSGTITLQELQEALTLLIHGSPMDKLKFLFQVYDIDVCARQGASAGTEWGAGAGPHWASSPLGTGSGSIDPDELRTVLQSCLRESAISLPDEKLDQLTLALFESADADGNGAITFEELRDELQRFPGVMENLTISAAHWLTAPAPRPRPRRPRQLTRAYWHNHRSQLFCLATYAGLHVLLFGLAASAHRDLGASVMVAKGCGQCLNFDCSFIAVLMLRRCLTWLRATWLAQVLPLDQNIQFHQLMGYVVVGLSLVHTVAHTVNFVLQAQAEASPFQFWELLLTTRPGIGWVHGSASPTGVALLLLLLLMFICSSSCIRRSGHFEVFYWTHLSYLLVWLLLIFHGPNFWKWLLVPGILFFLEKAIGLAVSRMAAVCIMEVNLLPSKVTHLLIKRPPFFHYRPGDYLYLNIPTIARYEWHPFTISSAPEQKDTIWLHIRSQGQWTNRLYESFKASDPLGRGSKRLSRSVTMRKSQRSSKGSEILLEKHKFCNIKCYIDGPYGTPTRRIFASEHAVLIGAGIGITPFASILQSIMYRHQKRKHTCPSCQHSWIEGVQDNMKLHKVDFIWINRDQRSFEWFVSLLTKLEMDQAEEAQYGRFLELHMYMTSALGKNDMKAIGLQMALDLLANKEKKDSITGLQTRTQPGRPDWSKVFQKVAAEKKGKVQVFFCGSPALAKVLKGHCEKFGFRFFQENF
Torsin-1A (Homo sapiens), sequence (O14656 whole entry, looked up): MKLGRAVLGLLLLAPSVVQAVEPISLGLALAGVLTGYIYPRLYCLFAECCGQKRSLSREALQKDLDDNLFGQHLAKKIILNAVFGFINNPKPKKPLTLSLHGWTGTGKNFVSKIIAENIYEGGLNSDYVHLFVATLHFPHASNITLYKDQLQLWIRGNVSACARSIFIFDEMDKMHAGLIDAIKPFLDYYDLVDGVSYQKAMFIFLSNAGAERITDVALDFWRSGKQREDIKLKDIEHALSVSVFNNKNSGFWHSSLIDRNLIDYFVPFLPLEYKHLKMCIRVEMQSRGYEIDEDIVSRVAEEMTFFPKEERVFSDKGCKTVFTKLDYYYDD
Streptavidin (Streptomyces avidinii), sequence (P22629 whole entry, looked up): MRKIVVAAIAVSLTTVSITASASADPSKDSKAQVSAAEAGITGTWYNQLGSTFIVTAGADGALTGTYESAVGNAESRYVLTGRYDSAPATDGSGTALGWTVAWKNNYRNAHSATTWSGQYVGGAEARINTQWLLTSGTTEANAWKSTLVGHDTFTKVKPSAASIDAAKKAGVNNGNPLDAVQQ
NADPH oxidase 2 (Homo sapiens), sequence (P04839 whole entry, looked up): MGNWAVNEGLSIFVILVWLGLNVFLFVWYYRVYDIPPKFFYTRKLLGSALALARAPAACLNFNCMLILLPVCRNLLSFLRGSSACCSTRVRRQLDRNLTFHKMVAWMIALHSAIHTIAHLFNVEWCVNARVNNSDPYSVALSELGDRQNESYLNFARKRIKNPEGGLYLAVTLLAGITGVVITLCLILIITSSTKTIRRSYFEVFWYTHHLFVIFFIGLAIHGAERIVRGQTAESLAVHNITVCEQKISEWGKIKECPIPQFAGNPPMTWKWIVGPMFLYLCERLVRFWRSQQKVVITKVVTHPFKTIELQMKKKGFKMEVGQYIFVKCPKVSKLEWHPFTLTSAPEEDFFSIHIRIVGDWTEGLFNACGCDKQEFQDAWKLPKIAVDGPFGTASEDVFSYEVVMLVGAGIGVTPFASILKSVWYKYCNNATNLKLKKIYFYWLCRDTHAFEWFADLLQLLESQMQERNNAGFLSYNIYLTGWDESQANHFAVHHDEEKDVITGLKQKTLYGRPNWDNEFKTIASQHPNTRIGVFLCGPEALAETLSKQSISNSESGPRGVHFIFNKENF

As for `CC(C)Cc1ccc(CN2CC[C@@H](NC(=O)c3ccccc3)C2)cc1`, the composite z-score in [1] was -0.36; in [6], -0.238; in [7] it was -0.157; with Torsin-1A (Homo sapiens) [8] it was 0.205; with Torsin-1A (Homo sapiens) [9], 0.134; in [10], -0.0199. This compound also came in with a composite z-score in [12] of -0.147. The z-score was -2.65 (inactive) in assay [2]; 0.241 (inactive) in [3]; 3.31 (inactive) in assay [4]; 0.603 (inactive) in assay [5]; -0.55 (inactive) in [11]; 1.57 (inactive) in [13]. Also, the z-score is 1.11 (inactive) in assay [14]; 1.23 (inactive) in assay [15]; 0.33 (inactive) in assay [16]; 0.0681 in assay [17]; -0.29 (inactive) in assay [18]; -0.413 (inactive) in assay [19]. The z-score in assay [20] is -2.41.
On to `COCCCNC(=O)[C@]1(Cc2ccccc2CN=[N+]=[N-])N=C(c2ccc(OCCCO)cc2)O[C@@H]1c1ccccc1N=[N+]=[N-]`, for which the composite z-score in assay [1] is 0.693; in assay [6], 0.437; in assay [7] it was 0.4; with Torsin-1A (Homo sapiens) [8], 0.637; in the assay with Torsin-1A (Homo sapiens) [9], 0.557; in assay [10], -0.448. For the same compound, the composite z-score in assay [12] is 0.87. Further, the z-score is -4.12 (inactive) in [2]; 0.206 (inactive) in assay [3]; 2 (inactive) in assay [4]; -0.786 (inactive) in assay [5]; 0.913 (inactive) in [11]; 33.7 (active) in assay [13]. Besides, the z-score in assay [14] is 31.2 (active); in [15] it was 1.91 (inactive); in [16], 8.54 (active); in [17], 0.0038; in assay [18], -0.713 (inactive); in assay [19], 1.06 (inactive). The z-score in [20] turned out to be 1.42.
For the compound `Cc1cccc([C@H]2C[C@H]3C(Br)=C[C@@]2(CO)C(=O)[C@]32CO2)c1`, the composite z-score is 0.253 in assay [1]; -0.376 in assay [6]; -0.128 in assay [7]; -1.59 with Torsin-1A (Homo sapiens) [8]; -1.08 with Torsin-1A (Homo sapiens) [9]; 0.462 in [10]. The composite z-score in assay [12] was 0.0509. The z-score in assay [2] was -0.376 (inactive); in [3] it was -0.53 (inactive); in assay [4], -0.595 (inactive); in assay [5], 3.9 (inactive); in assay [11], -0.269 (inactive); in assay [13] it was -0.131 (inactive). Moreover, the z-score was 0.27 (inactive) in [14]; -0.759 (inactive) in assay [15]; -0.063 (inactive) in assay [16]; -0.71 in assay [17]; 0.26 (inactive) in [18]; 0.711 (inactive) in assay [19]. Also, the z-score in assay [20] is -0.0286.
Turning to `COc1cccc(C)c1NC(=O)O[C@H]1[C@H](OC(=O)Nc2ccccc2-c2ccccc2)[C@@H](OC(=O)Nc2ccccc2-c2ccccc2)[C@@H](OC)O[C@@H]1CO`, the composite z-score in assay [1] was determined as 0.933; in assay [6] it was 1; in assay [7], 0.179; in the assay with Torsin-1A (Homo sapiens) [8], 0.631; with Torsin-1A (Homo sapiens) [9] it was 1.23; in assay [10], 0.457. The same compound yielded a composite z-score in assay [12] of 0.406. The z-score is -5.6 (inactive) in [2]; -0.325 (inactive) in [3]; 1.13 (inactive) in assay [4]; -1.05 (inactive) in [5]; -1.33 (inactive) in [11]; 2.54 (inactive) in [13]. The z-score in assay [14] was 1.13 (inactive); in assay [15] it was -0.857 (inactive); in assay [16], 0.937 (inactive); in assay [17] it was -0.338; in assay [18], -3.62 (inactive); in [19], -1.2 (inactive). In [20], the z-score was -1.72.
As to `CCCCCCc1nc(-c2ccc(OC)nc2)c(C)c2c1[Si](C(C)C)(C(C)C)OC2`, the composite z-score is -0.0701 in assay [1]; -0.2 in assay [6]; 0.0536 in assay [7]; 0.397 in the assay with Torsin-1A (Homo sapiens) [8]; -0.57 with Torsin-1A (Homo sapiens) [9]; 0.417 in assay [10]. In addition, the composite z-score in assay [12] is -0.115. Moreover, the z-score in assay [2] was -2.75 (inactive); in assay [3], -1.13 (inactive); in assay [4] it was 0.106 (inactive); in assay [5] it was -0.556 (inactive); in [11] it was 0.579 (inactive); in assay [13], 1.74 (inactive). The z-score is -0.0075 (inactive) in [14]; 0.974 (inactive) in assay [15]; -0.349 (inactive) in assay [16]; 1.34 in assay [17]; -1.98 (inactive) in assay [18]; -0.117 (inactive) in [19]. Moreover, the z-score in assay [20] is -2.71.
